# Reference: paper PMC4336329 (PLoS ONE, 2015)
# In all, about 310,000 compounds went through this assay and about 14,000 (4.5%) showed an effect of 50% or more. Effects have a minus sign here. Shown is part of a subset that was picked to be rich in strong results.
# Target: human ether-à-go-go-related gene (hERG) potassium channel (human, UniProt Q12809)
# Experiment: primary screen, population patch clamp on CHO cells stably expressing hERG; higher = less effect of the substance
# 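Also: peak tail current of the secondary pulse compared with the same well before compound.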
# human ether-à-go-go-related gene (hERG) potassium channel, sequence (Q12809 whole entry, looked up): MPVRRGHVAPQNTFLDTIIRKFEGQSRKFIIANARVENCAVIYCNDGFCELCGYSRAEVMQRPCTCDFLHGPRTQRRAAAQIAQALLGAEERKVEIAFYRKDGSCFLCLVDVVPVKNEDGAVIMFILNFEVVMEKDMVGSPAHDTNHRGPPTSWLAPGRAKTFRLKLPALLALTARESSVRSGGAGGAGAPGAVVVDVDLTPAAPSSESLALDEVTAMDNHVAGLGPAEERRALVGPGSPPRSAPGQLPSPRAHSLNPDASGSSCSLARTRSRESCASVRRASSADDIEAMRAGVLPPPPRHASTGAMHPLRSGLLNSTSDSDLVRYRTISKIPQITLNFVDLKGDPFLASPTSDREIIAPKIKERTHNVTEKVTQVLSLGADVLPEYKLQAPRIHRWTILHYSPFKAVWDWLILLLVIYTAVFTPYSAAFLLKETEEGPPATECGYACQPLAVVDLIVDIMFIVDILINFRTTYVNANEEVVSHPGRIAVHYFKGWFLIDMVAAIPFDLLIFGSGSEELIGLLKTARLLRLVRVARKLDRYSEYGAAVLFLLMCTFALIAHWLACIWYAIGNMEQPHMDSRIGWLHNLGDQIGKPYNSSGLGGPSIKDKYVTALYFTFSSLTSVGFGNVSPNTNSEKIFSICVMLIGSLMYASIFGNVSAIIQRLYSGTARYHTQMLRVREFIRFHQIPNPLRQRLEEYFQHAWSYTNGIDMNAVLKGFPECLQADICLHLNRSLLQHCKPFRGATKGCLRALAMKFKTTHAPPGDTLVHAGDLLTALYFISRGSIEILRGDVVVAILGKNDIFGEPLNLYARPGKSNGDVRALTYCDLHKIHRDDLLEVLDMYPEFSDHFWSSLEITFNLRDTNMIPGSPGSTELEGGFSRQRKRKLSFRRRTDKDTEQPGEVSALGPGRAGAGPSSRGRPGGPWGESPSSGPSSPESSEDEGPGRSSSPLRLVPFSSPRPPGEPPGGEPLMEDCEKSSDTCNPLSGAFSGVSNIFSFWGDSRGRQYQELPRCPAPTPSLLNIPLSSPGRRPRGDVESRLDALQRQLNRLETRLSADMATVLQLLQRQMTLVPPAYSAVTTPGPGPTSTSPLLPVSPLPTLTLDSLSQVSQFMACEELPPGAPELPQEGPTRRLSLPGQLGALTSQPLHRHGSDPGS
row,SMILES,"hERG current change (%, negative = inhibition) at 10uM"
1,Cc1ccc(N(CC(=O)NCc2ccco2)C(=O)CCC(=O)Nc2nccs2)cc1,-1.5%
2,Cc1ccc(S(=O)(=O)Nc2ccc(-c3nc4ccc(C)cc4s3)cc2)cc1,2.32%
3,CCOC(=O)c1c(CN2CCOCC2)oc2ccc(OC)cc12,-7.29%
4,O=[N+]([O-])c1ccccc1/C=N\N1CCN(Cc2ccccc2Cl)CC1,9.77%
5,CCCCN(CCCC)CC(O)CN(c1cc([N+](=O)[O-])ccc1OC)S(=O)(=O)c1ccccc1 (stereo not drawn),-67%
6,CC(C)(OC(=O)c1ccc(F)cc1)c1cc2ccccc2c(=O)o1,3.1%
7,Clc1ccc(C(CCN2CCCC2)Cc2ccccc2)cc1 (stereo not drawn),-62.7%
8,Cc1ccc(-n2cc(CN3CCC(CO)(Cc4cccc(C(F)(F)F)c4)CC3)cn2)cc1,-76%
9,Cc1n[nH]c(C)c1S(=O)(=O)N1CCCC(C(=O)N2CCN(c3ccc(Cl)cc3)CC2)C1 (stereo not drawn),-75.1%
10,COc1cccc2c1OCC(CN1CCN(C3CCCCC3)C(CCO)C1)=C2 (stereo not drawn),-17%
11,O=C(Nc1ccc(Cl)cc1)N1CCCN(Cc2ccccc2F)C1,-26.3%
12,COc1ccc(-c2nnc(SC(C(=O)c3c[nH]c4ccccc34)c3ccccc3)n2N)cc1OC (stereo not drawn),2.03%
13,O=C(NC(=S)NCC1CCCO1)c1ccccc1Br (stereo not drawn),4.66%
14,CCOC(=O)CC(NCc1ccc(OC)c(OCC)c1)c1ccc(C)cc1.Cl (stereo not drawn),-39%
15,O=C(CN1CCN(c2ccccc2)CC1)Nc1ccc(OCc2ccccc2)cc1,2.44%
16,COc1cc(-c2[nH]ncc2CN2CCN(c3cccc(C)n3)CC2)cc(OC)c1OC,-47.3%
17,CCOC(=O)C1(Cc2ccccc2C(F)(F)F)CCN(C2CCN(C(C)C)CC2)CC1,-36.6%
18,O=C1NC(=O)C(Cc2ccccc2)(c2cccnc2)N1 (stereo not drawn),17.7%
19,O=C(Nc1nnc(SCC(=O)N2CCCCC2)s1)c1cccs1,4.86%
20,Cc1cccc(NC(=O)C(=O)NCc2ccc3c(c2)OCO3)c1C,-16.5%
21,CNc1nc(NCc2ccccc2)c2ccccc2n1.Cl,-68.1%
22,CC(=O)c1c(C)oc2ccc(OCc3ccccc3)cc12,0.181%
23,COc1cc(CN2CCCC(CO)(Cc3ccccc3C)C2)cc2c1OCO2 (stereo not drawn),-27.9%

row,SMILES,"hERG current change (%, negative = inhibition) at 10uM"
1,Cc1ccc(C)c(S(=O)(=O)NC(C)C(=O)Nc2ccc(-c3nc4ccccc4s3)cc2)c1 (stereo not drawn),2.9%
2,Cn1cc(C(=O)NC2CCCCC2)c(=O)c2cc(S(=O)(=O)N3CCOCC3)ccc21,11.8%
3,Cc1ccc(S(=O)(=O)N(C)C)cc1NC(=S)N(C)C1CCN(C)CC1,16.2%
4,O=C(OCc1nnc(-c2cccs2)o1)c1cccnc1Cl,4.2%
5,Cc1ccc(NC(=S)N(CCCN2CCN(C)CC2)Cc2cccs2)cc1,-51.3%
6,O=C(CCc1ccccc1)N1CCN(c2ccccc2F)CC1,15.9%
7,CCC(C)[C@H](NC(=O)[C@H](Cc1ccccc1)n1c(=O)[nH]c2ccccc2c1=O)C(=O)NCC1CCC(C(=O)O)CC1 (stereo partly drawn),20.4%
8,O=C(NCc1ccc(Cl)s1)C1CCC(=O)N(CCc2cccc(F)c2)C1 (stereo not drawn),-60.2%
9,Nc1nc2ccccc2n1CCN1CCCC1,6.04%
10,O=C(Cn1ncc2c(=O)oc3ccccc3c21)N1CCN(C(=O)c2ccco2)CC1,-73.6%
11,CCc1nccn1CCC(=O)N1CCCC(N2CCN(c3cccc(Cl)c3)CC2)C1 (stereo not drawn),-36.1%
12,Cc1ccc(S(=O)(=O)N2CCN(Cc3csc(C)n3)CC2)cc1,6.87%
13,CC(C)c1nc2cc(C(=O)N(C)Cc3ccc(F)cc3)ccc2o1,1.04%
14,CCOC(=O)N1CCC(NC(=O)c2cc(COc3ccc(F)cc3Cl)on2)CC1,-0.672%
15,O=C(c1ccc(F)cc1)N1CCN(c2ccc([N+](=O)[O-])c(N3CCCCC3)c2)CC1,-15.3%
16,CCOC(=O)N1CCC(NCCNC(=O)c2ccc(F)cc2)CC1.Cl,-25.2%
17,O=C1CC(c2ccco2)CC(O)=C1C=NCCN1CCN(C(=O)Nc2ccc(Cl)cc2)CC1 (stereo not drawn),-66.4%
18,CCS(=O)(=O)NCC(c1cccnc1)N1CCN(c2ccc(OC)cc2)CC1 (stereo not drawn),-11.3%
19,O=C(NCCN1CCOCC1)c1ccccc1N1C(=O)[C@@H]2Cc3c([nH]c4ccccc34)C(c3ccc(F)cc3)N2C1=O (stereo partly drawn),-47.2%
20,CC(/C=N\NC(=O)CN1CCN(Cc2ccccc2)CC1)=C\c1ccco1,-53.6%
21,Cc1ccc(-c2nn3c(C)nnc3c3ccccc23)cc1S(=O)(=O)NC(C)c1ccccc1 (stereo not drawn),-50.8%
22,CC(C)Cn1c(N)c(C(=O)COC(=O)c2ccc(F)cc2)c(=O)n(C)c1=O,17.1%
23,O=C(/C=C\c1ccco1)Nc1ccc(N2CCN(C(=O)c3ccccc3)CC2)cc1,-55.7%

row,SMILES,"hERG current change (%, negative = inhibition) at 10uM"
1,COc1cc(CNc2cc(C)ccc2C)cc(OC)c1OC,-4.46%
2,Cc1cc(C)n(-c2ccc(C(=O)N3CCN(c4ccccn4)CC3)cc2)n1,-32.5%
3,Cc1cc(C)c(NC(=S)N(CCCN2CCN(C)CC2)Cc2cccs2)c(C)c1,-43.9%
4,COC(=O)c1cccc(Cn2cc([N+](=O)[O-])cn2)c1,8.41%
5,CCC(C)C1(CC)C(=O)NC(=O)N=C1N (stereo not drawn),36.1%
6,Cc1cccc(C2N(c3ccc(F)cc3)C(=O)C3CCCN32)c1 (stereo not drawn),-12.3%
7,CCOc1ccc(CNC(=O)CCCn2nc(CC)n3c(cc4occc43)c2=O)cc1,-24.7%
8,O=C(CN1C(=O)COc2ccccc21)c1cccc(Cl)c1,-14.4%
9,COC(=O)c1ccc(COc2ccc(/C=N/NC(N)=S)cc2)o1,-5.9%
10,COc1ccc([N+](=O)[O-])cc1N(CC(O)CN(C)C)S(=O)(=O)c1ccccc1 (stereo not drawn),5.54%
11,CC(C)NCc1nnc(-c2ccc(Cl)cc2)o1,15.9%
12,O/N=C/c1ccccc1OCc1ccc(Cl)cc1,5.5%
13,Cc1ccc(CNC(=O)C2CCN(c3nn4c(=O)cc(C)nc4s3)CC2)cc1,-41.9%
14,CC(OC(=O)/C=C/c1ccco1)C(=O)NC1CCCCC1C (stereo not drawn),-3.2%
15,COc1ccc2[nH]c3c(c2c1)CCN1C(=O)N([C@@H](C)C(=O)NCC2CCCO2)C(=O)[C@]31C (stereo partly drawn),-6.78%
16,COc1ccc(CC(=O)NNC(=O)CN(C)S(=O)(=O)c2ccc(Cl)cc2)cc1OC,0.252%
17,CO/N=C(\Cn1ncc(N2CCCC2)c(Br)c1=O)c1ccc(Cl)cc1,-57.5%
18,Cc1ccc(NC(=O)COC(=O)CCc2c[nH]c3ccccc23)c(C)c1,9.87%
19,O=C(C1CCCN(Cc2ccc(Cl)cc2)C1)N1CCCCC1.O=C(O)C(=O)O (stereo not drawn),-14.9%
20,COc1ccccc1N1CCN(CCCCOc2ccc(F)cc2)CC1.Cl,-72.8%
21,CCN(C(=O)COC(=O)c1cc(-c2ccc(C)o2)nc2ccccc12)C1CCS(=O)(=O)C1 (stereo not drawn),-66.7%
22,Cc1nc2ccccc2c(=O)n1-c1ccc(Cl)c(Cl)c1,-8.26%
23,CC(CCc1ccccc1)NC(=O)CN1CCN(Cc2ccccc2)C1=O (stereo not drawn),-18.2%

row,SMILES,"hERG current change (%, negative = inhibition) at 10uM"
1,Cc1ccc2oc(=O)c3cc(C(=O)N4CCN(C(=O)c5ccco5)CC4)sc3c2c1,-21.5%
2,Cc1ccccc1-c1cc(C(=O)NCC2CC2)nn1CC1CC(c2cccc([N+](=O)[O-])c2)=NO1 (stereo not drawn),-26.6%
3,COc1ccc(CNC(=O)CCn2c(=O)c3cccn3c3ccc(F)cc32)cc1,-7.82%
4,CN(C)C1(CNC(=O)c2cccc(S(=O)(=O)NCc3ccccc3)c2)CCCCC1,-49.5%
5,COc1ccc(N(CC(=O)Nc2ccccc2C(=O)N2CCOCC2)S(=O)(=O)c2ccc(F)cc2)cc1,-44.6%
6,O=P(c1ccccc1)(c1ccccc1)c1nc(-c2ccccc2)oc1N1CCOCC1,-20.5%
7,O=C(c1cccnc1)N1CCN(c2ccccc2Cl)CC1,-18.5%
8,Cc1ccc(-n2ncc3c2CC(C)(C)CC3NC(=O)CCN2CCCO2)cc1 (stereo not drawn),-37.7%
9,Cc1cccc(N2C(=O)CC(NNc3nc4ccccc4s3)C2=O)c1 (stereo not drawn),10.6%
10,COc1cc(-c2[nH]ncc2CN2CCSCC2)cc(OC)c1OC,-9.26%
11,CS(=O)(=O)N(CC(=O)N1CCN(Cc2ccc3c(c2)OCO3)CC1)c1ccc2c(c1)OCO2,-58.9%
12,COCC(C)n1c(C)cc(C(=O)COC(=O)/C=C/c2cccc(F)c2)c1C (stereo not drawn),-31.6%
13,Cn1c(=O)n(CC(=O)O)c(=O)c2c1nc1n2CCCN1CCc1ccccc1,13.6%
14,O/N=C/c1cc2ccccc2n1Cc1ccccc1F,13.6%
15,CCN1CCN(c2ccc(S(=O)(=O)N3CCOCC3)cc2NC(=O)c2ccc(C(F)(F)F)cc2)CC1,-44.2%
16,O=C(Oc1ccc(-c2nc(-c3ccccn3)no2)cc1)c1ccccc1,7.73%
17,COc1ccc(S(=O)(=O)N2CCN(C(=O)COc3ccc(C)c(C)c3)CC2)cc1OC,-37.1%
18,CN1CCCC(OC(=O)COc2ccccc2)C1.Cl (stereo not drawn),10.4%
19,O=C(C1=C[C@H](C2CC2)C[C@H](OCc2ccc(CO)cc2)O1)N1CCN(Cc2ccccc2)CC1,-62.7%
20,N=c1c(S(=O)(=O)c2ccccc2)cc2c(=O)n3ccccc3nc2n1CC1CCCO1 (stereo not drawn),-34%
21,O=C(COc1ccc(-c2ccccc2)cc1)N/N=C/c1ccccc1Br,19.7%
